# Compounds with a hit are over-represented: about 10% of the library has one in this group of screens.
# Six1-Eya2 blk: inhibitors of human Six1/Eya2 interaction. 360,000 compounds, 0.56% hits. AlphaScreen GST-Six1/His-Eya2 binding, biochemical; stronger effect = lower value. AID 651725. activity change, % (concentration not given with the values). Q15475+O00167; in the data active = activity change below about -65%; inconclusive = mostly about -30% to -63%; also: % is scaled to controls: 0 for no effect and ±100 for the full control effect
# Target sequence (O00167 whole entry, looked up): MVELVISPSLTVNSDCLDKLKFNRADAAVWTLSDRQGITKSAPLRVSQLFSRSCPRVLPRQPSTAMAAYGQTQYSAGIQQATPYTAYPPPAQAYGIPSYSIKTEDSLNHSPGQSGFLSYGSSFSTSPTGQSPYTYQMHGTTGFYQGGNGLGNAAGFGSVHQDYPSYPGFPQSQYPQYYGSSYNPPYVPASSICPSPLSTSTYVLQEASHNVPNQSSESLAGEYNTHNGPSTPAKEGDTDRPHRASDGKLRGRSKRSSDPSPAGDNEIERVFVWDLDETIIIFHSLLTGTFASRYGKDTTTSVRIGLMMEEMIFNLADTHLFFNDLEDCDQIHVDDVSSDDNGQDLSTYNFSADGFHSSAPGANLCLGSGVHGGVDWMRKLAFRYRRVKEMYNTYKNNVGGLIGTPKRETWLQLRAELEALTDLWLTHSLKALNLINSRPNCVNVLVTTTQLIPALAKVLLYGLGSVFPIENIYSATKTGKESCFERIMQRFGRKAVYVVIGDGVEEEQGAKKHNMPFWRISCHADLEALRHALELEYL
# Target sequence (Q15475 whole entry, looked up): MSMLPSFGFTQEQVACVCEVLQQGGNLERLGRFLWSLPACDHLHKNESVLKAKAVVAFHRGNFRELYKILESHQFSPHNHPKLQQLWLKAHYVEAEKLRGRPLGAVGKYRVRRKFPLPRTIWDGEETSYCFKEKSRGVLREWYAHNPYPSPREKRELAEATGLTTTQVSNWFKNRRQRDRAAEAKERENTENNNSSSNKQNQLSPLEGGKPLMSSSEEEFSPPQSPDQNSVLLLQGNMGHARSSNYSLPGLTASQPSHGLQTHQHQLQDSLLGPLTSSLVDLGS
#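 AlphaScreen with GST-Six1 and His-Eya2 (5X mix: 250 nM and 500 nM), glutathione donor and nickel acceptor beads; buffer 50 mM Tris pH 8.0, 300 mM NaCl, 1 mM TCEP; 1 h at 37 C in the dark.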
# G9a block: G9a (human) methyltransferase inhibition; G9a H3K9 monomethylation, AlphaScreen, 2 h; Potency, µM (top dose mostly 102 µM), without a hit: top-dose activity, negative = inhibition, most hits filed as inhibitors; 350,000 compounds, 8.8% hits; AID 504332; also: potency is read from the fitted curve at half-maximal effect; % is scaled to controls: 0 for no effect and ±100 for the full control effect; nearly all actives have a fitted effect of over 75% in size
#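 AlphaScreen read-out: biotin-H3K9 peptide (500 nM) methylation by 20 nM enzyme with 20 uM SAM, 2 h at room temperature after 15 min compound preincubation; anti-monomethyl H3K9 antibody plus donor/acceptor beads, 10 min dark.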
# CtBP-E1A inh: inhibitors of CtBP/E1A interaction; AlphaScreen GST-E1A/His-CtBP binding, 1536-well; stronger effect = lower value; activity change, % (no concentration beside the values); 340,000 compounds, 0.49% hits; AID 651724; in the data active = activity change below about -65%; inconclusive = mostly about -30% to -63%; also: % is scaled to controls: 0 for no effect and ±100 for the full control effect
#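 AlphaScreen with 125 nM GST-E1A and 125 nM His-CtBP (5X stocks) in Tris pH 8.0, 300 mM NaCl, BSA, Tween 20, TCEP. Compounds preincubated 2 h at 37 deg C, then glutathione donor/nickel acceptor beads added for 1 h at 37 deg C in dark.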
# HP1b binding inh: blocks HP1-beta chromodomain binding to methylated histone tails. AID 540317. Potency, µM (series often up to 114 µM), for inactives: top-dose activity change, negative = inhibition, hits mostly inhibitors. 390,000 compounds, 0.56% hits. AlphaScreen HP1-beta / biotin-H3K9me3 peptide binding; also: potency is read from the fitted curve at half-maximal effect; nearly all actives have a fitted effect of over 70% in size
#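 AlphaScreen: HP1-beta (50 nM) preformed 30 min with biotin-H3(1-18)K9me3 peptide (50 nM) in PBS pH 7.4, 0.01% Tween-20. Compound added for 30 min at RT, then streptavidin donor/nickel chelate acceptor beads (10 ug/mL) for 30 min.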
# BAZ2B inh: blocks human BAZ2B. Q9UIF8. AlphaScreen BAZ2B-H3K14Ac peptide displacement. Potency, µM (doses to about 114 µM), for the others: at the top dose activity change, negative = inhibition, hits mostly inhibitors. 360,000 compounds, 4.4% hits. AID 504333; also: potency is read from the fitted curve at half-maximal effect; % is scaled to controls: 0 for no effect and ±100 for the full control effect; nearly all actives have a fitted effect of over 60% in size
#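 Compounds, titrated to a top concentration of 110 uM, were incubated 30 min at room temperature with preformed BAZ2B/acetyl-K14 H3 peptide complex (50 nM each). Proximity signal was measured by AlphaScreen after 20 min with beads.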
# JMJD2A Tudor inh: blocks the human JMJD2A Tudor domain. O75164. AID 504339. AlphaScreen JMJD2A-Tudor / H3K4me3 peptide binding. 390,000 compounds, 4.4% hits. Potency, µM (doses to about 114 µM), without a hit: at the highest dose activity change, negative = inhibition, actives largely listed as inhibitors; also: potency is read from the fitted curve at half-maximal effect; % is scaled to controls: 0 for no effect and ±100 for the full control effect; nearly all actives have a fitted effect of over 50% in size
# Active calls of the source: *; u = inconclusive; x = no result shown; [ ] = another dose, or the depositor's remark. Unless noted, calls follow the shape of the dose curve; as a rule, active = well fitted inhibition curve with a large enough effect; inconclusive = small, poorly fitted or top-dose-only effect; inactive = no such curve, though single readings can be large or run the other way.
SMILES,Six1-Eya2 blk,G9a block,CtBP-E1A inh,HP1b binding inh,BAZ2B inh,JMJD2A Tudor inh
Cc1cccc(NC(=O)CN(C)S(=O)(=O)c2ccc3c(c2)c(=O)n(C)c(=O)n3C)c1C,x,4%[59 µM],x,37%,-4%,3%
CC(C)(C)NC(=O)c1ccc2nc(CCc3ccccc3)oc2c1,x,2%[59 µM],x,7%[57 µM],1%,-14%
CN1OC[C@@H]2CN(Cc3cc(Cl)cc(Cl)c3)[C@H](c3cccc(Oc4ccccc4)c3)C[C@@H]21,-19,x,-8,-2%,x,89µM*
COc1nccnc1NS(=O)(=O)c1ccc(NC(=S)NC(=O)c2ccc(F)cc2)cc1,8,u,3,-12%,-39%,-29%
CC(C)n1c(SCC(=O)c2ccc(F)cc2)nc2c(sc3ccccc32)c1=O,x,11%[59 µM],x,-1%,0%,u
CC(C)(C)c1ccc(C(=O)NNc2cc(Cl)cc(Cl)c2)cc1,13,22µM*,x,65%,-10%,-2%
COc1ccc(/C=C/C(=O)Nc2ccc3nc(N4CCC(C)CC4)cc(C)c3c2)cc1OC,x,u,x,u,-31%,u
CCSc1nnc(NC(=O)CSc2nccn2-c2cc(C)cc(C)c2)s1,-2,u,7,8%,u,-18%
CCOc1ccccc1NC(=S)NC1CCCCC1,-1,-17%[59 µM],-1,5%,-23%,-18%
CSCCC(NC(=O)c1ccccc1Cl)C(=O)Nc1cccc(S(=O)(=O)N2CCCC2)c1 (stereo not drawn),-18,45µM*,1,41%,-10%,-4%
Cc1cc(C)cc(OCCSc2nc3ccc(NC(=O)c4ccc5c(c4)OCO5)cc3s2)c1,x,8%[59 µM],x,31%,-2%,-17%
COc1ccc(N2CCN(C(C)C(=O)N3CCCC3)CC2)cc1 (stereo not drawn),2,u,1,u,32µM*,0.79µM*
CCOC(=O)C1=C(C)NC(=S)NC1c1ccc(-c2ccc(Cl)cc2)o1 (stereo not drawn),-12,u,-24,17%,-37%,-35%
Cc1cc(NC(=O)N2CCC(CN3CCOCC3)CC2)ccc1Br,x,-4%[59 µM],x,42%,-2%,-15%
CCOC(=O)c1c(S(=O)(=O)N2CCC(C(=O)NCc3cccc(C)c3)CC2)c(C)n(C)c1C,x,10%[59 µM],x,-2%,-15%,-27%
Cc1ccc(CO/N=C\Cc2snc(Sc3ncc(C(F)(F)F)cc3Cl)c2C#N)cc1,-2,11µM*,-6,u,35µM*,u
CCC(=O)N1c2ccccc2CC1C(=O)NCc1ccccc1Cl (stereo not drawn),x,0%[12.7 µM],x,35%,-2%,3%
CCc1nc(NCc2ccco2)c2oc3ccccc3c2n1,1,u,0,1%,79µM*,-27%
Cc1ccc(CN2CCN(c3ncccn3)CC2)o1,-8,u,0,13%,0%,-21%
CCCSc1nc(O)c(C(c2ccc(OC)c(O)c2)c2c(O)nc(SCCC)n(C)c2=O)c(=O)n1C,-6,10µM*,8,14%,-8%,-10%
c1ccc2c(c1)nnn2Cc1nnc2sc(-c3ccc4c(c3)OCCO4)nn12,-1,u,15,-36%,-1%,-29%
COCCNC(=O)NC(=O)COC(=O)c1ccc2[nH]c3c(c2c1)CCCC3,-8,-25%,-3,19%,-2%,-18%
O=c1c(CO)cc(CO)cc(CO)c1O,-90*,x,x,15%,10µM*,22µM*
CCOc1ccccc1CNC(=O)CCc1cn(Cc2ccc(Cl)cc2)c2ccccc12,x,-6%[59 µM],x,41%,-17%,-1%

# From PubChem
